These results are taken from PubChem BioAssay (Tox21).

Results filed as inconclusive are left out. A call without a number means that no potency is given here. Activity calls are given as the source filed them. Calls follow the shape of the dose curve; as a rule, active = well fitted cell-killing curve with a large enough effect in the repeat runs; inconclusive = weak or mixed curves, or effect the other way; inactive = flat fitted curve, though single readings scatter.
Potency is read from the fitted curve at half-maximal effect.

This test in a line: qHTS assay to identify small molecule antagonists of the estrogen receptor alpha (ER-alpha) signaling pathway using the BG1 cell line in the presence of 0.1 nM 17-beta-estradiol - cell viability counter screen (AID 1259241). Also: nearly all actives have a fitted effect of over 40% in size. The note with it: VM7Luc4E2 (BG1) viability, CellTiter-Fluor protease, 22 h, 0.1 nM estradiol agonist added; series mostly up to 92.4 µM. An excerpt: National Center for Advancing Translational Sciences [NCATS]
NIH Chemical Genomics Center [NCGC]
U.S. Environmental Protection Agency [EPA]
National Institutes of Environmental Health Sciences [NIEHS]
National Toxicology Program [NTP]
U.S. Food and Drug Administration [FDA]
Estrogen receptor (ER), a member of the nuclear hormone receptor plays an important role in development, metabolic homeostasis and reproduction. Two subtypes of ER, ER-alpha and ER-beta, have similar expression patterns with some uniqueness in both types. Endocrine disrupting chemicals (EDCs) and their interactions with steroid hormone receptors like ER causes disruption of normal endocrine function. Therefore, it is important to understand the effect of environmental chemicals in ER signaling pathway. For identifying ER antagonists, VM7Luc4E2 cell line was used to screen against Tox21 compound libraries.
VM7Luc4E2 cell line (provided by Denison MS, University of California) endogenously express full-length ER-alpha and is stably transfected with a plasmid containing four estrogen responsive elements (ERE) upstream of a luciferase reporter gene. The current screening for identification of ER-alpha inhibitors against Tox21 compound libraries used lower concentration (0.1 nM) of 17beta-Estradiol as a stimulator. The cytotoxicity of the Tox21 compound libraries against VM7Luc4E2 cell line was tested by measuring live-cell protease activity using CellTiter-Fluor assay in the same wells.
Tox21 Assay Protocol Summary:
VM7Luc4E2 cells were cultured in phenol red free assay medium containing 10% charcoal stripped FBS for 5 days prior to the assay. The cells were dispensed at 4,000 cells/well in 4 uL of assay medium into white wall/solid-bottom 1536-well plates (Corning Life Sciences, Corning, NY) using a Multidrop Combi (ThermoFisher Scientific, Waltham, MA) dispenser. After the assay plates were incubated at 37C and 5% CO2 for 24 hr, 23 nL of compounds dissolved in DMSO, positive controls or DMSO only was transferred to the assay plates by a Pintool station (Kalypsys, San Diego, CA). The transfer of compounds was followed by the addition of 1 uL of 0.1 nM (final concentration) agonist (17beta-Estradiol)/assay medium using a Flying Reagent Dispenser (FRD, Aurora Discovery, San Diego, CA). The plates were incubated at 37C and 5% CO2 for 22 hr. For cytotoxicity assay, 1 uL of CellTiter-Fluor reagent (Promega Corporation, Madison, WI) was added to each well using the FRD and after 30 min incubation at 37C and 5% CO2, The fluorescence intensity was measured using ViewLux plate reader (PerkinElmer, Shelton, CT).
Background: In qHTS, concentration-response curves come from the screen itself.
As for `Cc1cc(Cc2ccc(N)c(C)c2)ccc1N`, the Potency result was “inactive”.
The value for `O=C(c1ccc(O)cc1)c1ccc(O)cc1O` was “inactive”.
To `CN(C)c1ccc(C(=N)c2ccc(N(C)C)cc2)cc1` belongs 18.6 µM (active).
`C=C(C#N)C(=O)OCC`: the Potency result is “inactive”.
To `CC(=O)[C@@]1(O)CC[C@H]2[C@@H]3CCC4=CC(=O)CC[C@]4(C)[C@H]3CC[C@@]21C` belongs “inactive”.
On to `CCOC(=O)[C@H](CCc1ccccc1)N[C@@H](C)C(=O)N1Cc2ccccc2C[C@H]1C(=O)O`, for which the Potency entry was “inactive”.
To `CC(C)NCC(O)COc1cccc2ccccc12` (stereo not given) belongs “inactive”; to `C=C1C2CCC(C2)C1(C)C` (stereo not given), “inactive”.
The value for `CC[Si](OC(C)=O)(OC(C)=O)OC(C)=O` was “inactive”.
To `OC[C@@H](O)[C@H](O)[C@H](O)[C@@H](O)CO` belongs “inactive”; to `OC[C@@H](O)[C@@H](O)[C@H](O)[C@@H](O)CO`, “inactive”; to `Oc1ccc2ccccc2c1N=Nc1ccccc1`, 30.6 µM (active).
Consider `Nc1nc2ncc(CNc3ccc(C(=O)N[C@@H](CCC(=O)O)C(=O)O)cc3)nc2c(=O)[nH]1`, for which the Potency entry was “inactive”.
The value for `CC(C)n1c(/C=C/[C@@H](O)C[C@@H](O)CC(=O)O)c(-c2ccc(F)cc2)c2ccccc21` was “inactive”; that for `Clc1cc(Cl)c(Cl)cc1Cl` was “inactive”; that for `CC1CC(OC(=O)c2ccccc2O)CC(C)(C)C1` (stereo not given) was “inactive”.
To `CCCCCCC(C)(C)S` belongs “inactive”.
The value for `COCC(C)O` (stereo not given) was “inactive”; that for `Clc1ccc(Cl)c(Cl)c1Cl` was “inactive”; that for `CCCCNC(N)=O` was “inactive”.
`CS(=O)(=O)c1ccc([C@@H](O)[C@@H](CO)NC(=O)C(Cl)Cl)cc1`: the Potency result is “inactive”.
To `CCCCOCCO` belongs “inactive”; to `CC1=CC[C@H]2C[C@@H]1C2(C)C`, “inactive”.
The value for `CNC[C@H](O)[C@@H](O)[C@H](O)[C@H](O)CO` was “inactive”; that for `CC1(C)CC(N=C=O)CC(C)(CN=C=O)C1` (stereo not given) was “inactive”; that for `CCCCC(CC)COC(=O)/C=C\C(=O)OCC(CC)CCCC` (stereo not given) was “inactive”.
The value for `CC1=C(CC(=O)O)c2cc(F)ccc2/C1=C\c1ccc(S(C)=O)cc1` (stereo not given) was “inactive”.
For the compound `C/C=C(C)/C=C/C=C(C)C`, the Potency result is “inactive”.
The value for `O=C(O)c1cc(-c2ccccc2)nc2ccccc12` was “inactive”; that for `CC(C)(C)C1CCC(O)CC1` (stereo not given) was “inactive”.
The value for `Cc1ccc(N)c(S(=O)(=O)O)c1` was “inactive”; that for `CC1(C)O[C@@H]2C[C@H]3[C@@H]4C[C@H](F)C5=CC(=O)CC[C@]5(C)[C@H]4[C@@H](O)C[C@]3(C)[C@]2(C(=O)CO)O1` was “inactive”; that for `O=C(Oc1ccccc1)c1ccc(O)cc1` was “inactive”.
To `C=C(C)C(=O)OCC(CC)(COC(=O)C(=C)C)COC(=O)C(=C)C` belongs “inactive”.
For the compound `CCc1ccccc1O`, the Potency entry was “inactive”.
To `C=C1CC[C@H](O)CC1=C/C=C1\CCC[C@]2(C)[C@@H]([C@H](C)/C=C/[C@H](C)C(C)C)CC[C@@H]12` belongs “inactive”; to `CC1COc2ccccc2N1C(=O)C(Cl)Cl` (stereo not given), “inactive”; to `O=[N+]([O-])c1cccc(Cl)c1`, “inactive”.
`C=CC(=O)OCCCCCCCC(C)C`: the Potency entry is “inactive”.
For the compound `CCCCCCCCCCC=CC1CC(=O)OC1=O` (stereo not given), the Potency result is “inactive”.
